Measurements: PubChem BioAssay (NCATS)
Inconclusive results are not listed. A call without a number means that no potency is given here. Calls of active or inactive are those of the source. Calls come from the whole dose curve.

What was measured:
[1] = Primary qHTS for Huh7 cytotoxicity: counterscreen for inhibitors of MERS-S pseudotyped particle cell entry (AID 1479147)
[2] = Primary qHTS for inhibitors of MERS-S pseudo-typed particle cell entry (AID 1479149); note: nearly all actives have a fitted effect of over 60% in size; note: potency is the fitted concentration of half-maximal effect
[3] = Primary qHTS for Vero E6 cytotoxicity: counterscreen for inhibitors of SARS-S pseudo-typed particle cell entry (AID 1479150)
[4] = Primary qHTS for inhibitors of SARS-S pseudo-typed particle cell entry (AID 1479145); note: nearly all actives have a fitted effect of over 45% in size

CC(=O)N(CC(O)CO)c1c(I)c(C(=O)NCC(O)CO)c(I)c(C(=O)NCC(O)CO)c1I (stereo not given)
Potency [1]: inactive
Potency [2]: inactive
Potency [3]: inactive

Cc1nc2ccc(CN(C)c3ccc(C(=O)N[C@@H](CCC(=O)O)C(=O)O)s3)cc2c(=O)[nH]1
Potency [1]: inactive
Potency [2]: inactive
Potency [3]: inactive

CC(C)[C@H]1C(=O)N2CCC[C@H]2[C@]2(O)O[C@](NC(=O)[C@@H]3C[C@@H]4c5cccc6[nH]cc(c56)C[C@H]4N(C)C3)(C(C)C)C(=O)N12
Potency [4]: inactive
Potency [1]: inactive
Potency [3]: inactive

CCN[C@H]1CN(CCCOC)S(=O)(=O)c2sc(S(N)(=O)=O)cc21
Potency [4]: inactive
Potency [1]: inactive
Potency [3]: inactive

O=C(C1CCCCC1)N1CC(=O)N2CCCc3ccccc3C2C1 (stereo not given)
Potency [1]: inactive
Potency [2]: inactive
Potency [3]: inactive

C=C1[C@H](CO)[C@@H](O)C[C@@H]1n1cnc2c(=O)[nH]c(N)nc21
Potency [1]: inactive
Potency [2]: inactive
Potency [3]: inactive

CC(=O)Nc1ccc(C(=O)O)cc1
Potency [4]: inactive
Potency [1]: inactive
Potency [3]: inactive

Cc1c(N(C)CS(=O)(=O)O)c(=O)n(-c2ccccc2)n1C
Potency [1]: inactive
Potency [2]: inactive
Potency [3]: inactive

NC(CS)C(=O)O (stereo not given)
Potency [1]: inactive
Potency [2]: inactive
Potency [3]: inactive

CC(C(=O)O)c1cccc(Oc2ccccc2)c1 (stereo not given)
Potency [4]: inactive
Potency [1]: inactive
Potency [3]: inactive

O=C(CCBr)N1CCN(C(=O)CCBr)CC1
Potency [1]: inactive
Potency [2]: inactive
Potency [3]: inactive

O=C(NCC(O)CO)c1c(I)c(C(=O)NCC(O)CO)c(I)c(N(CCO)C(=O)CO)c1I (stereo not given)
Potency [1]: inactive
Potency [2]: inactive
Potency [3]: inactive

CC(C)[C@H](N)C(=O)OCCOCn1cnc2c(=O)[nH]c(N)nc21
Potency [1]: inactive
Potency [2]: inactive
Potency [3]: inactive

NS(=O)(=O)c1cc(Cl)c(Cl)c(S(N)(=O)=O)c1
Potency [1]: inactive
Potency [2]: inactive
Potency [3]: inactive

Cc1ccnc(NS(=O)(=O)c2ccc(N)cc2)n1
Potency [1]: inactive
Potency [2]: inactive
Potency [3]: inactive

CCCCCCNC(=O)n1cc(F)c(=O)[nH]c1=O
Potency [1]: inactive
Potency [2]: 5.01 µM (active)
Potency [3]: inactive

CC(=O)Oc1cc(C(C)C)c(OCCN(C)C)cc1C
Potency [1]: inactive
Potency [2]: inactive
Potency [3]: inactive

COC(=O)C1=C(C)NC(C)=C(C(=O)OCC(C)=O)C1c1ccccc1[N+](=O)[O-] (stereo not given)
Potency [1]: inactive
Potency [2]: inactive
Potency [3]: inactive

COC(=O)CCCCC(CCSS/C(CCO)=C(\C)N(C=O)Cc1cnc(C)nc1N)SC(C)=O (stereo not given)
Potency [1]: inactive
Potency [2]: inactive
Potency [3]: inactive

C[N+]1(C)[C@@H]2CC(OC(=O)[C@H](CO)c3ccccc3)C[C@H]1[C@@H]1O[C@@H]12 (stereo not given in full)
Potency [1]: inactive
Potency [2]: inactive
Potency [3]: inactive

Cc1c(C)c2c(c(C)c1O)CCC(C)(COc1ccc(CC3SC(=O)NC3=O)cc1)O2 (stereo not given)
Potency [1]: inactive
Potency [2]: 25.1 µM (active)
Potency [3]: inactive

CO/N=C(/C(=O)N[C@@H]1C(=O)N2C(C(=O)OCOC(=O)C(C)(C)C)=C(C)CS[C@H]12)c1csc(N)n1
Potency [1]: inactive
Potency [2]: inactive
Potency [3]: inactive

CC(C)[C@H](N)C(=O)OCC(CO)OCn1cnc2c(=O)[nH]c(N)nc21 (stereo not given in full)
Potency [1]: inactive
Potency [2]: inactive
Potency [3]: inactive

Oc1ccccc1
Potency [1]: inactive
Potency [2]: inactive
Potency [3]: inactive

COc1c(N2C[C@@H]3CCCN[C@@H]3C2)c(F)cc2c(=O)c(C(=O)O)cn(C3CC3)c12
Potency [1]: inactive
Potency [2]: inactive
Potency [3]: inactive
